Measured values as given in PubChem BioAssay (NCATS).
Results filed as inconclusive are left out. This is one part of the list. Active and inactive are the calls of the source. The call rests on the fitted dose curve; in most records, active means well fitted curve in the direction sought with a large enough effect; inconclusive means small, poorly fitted or top-dose-only effect, or another doubt; inactive means no such curve, though single readings can be large; an effect the other way counts as inactive or inconclusive.

Key:
[1] = target: Rap guanine nucleotide exchange factor 3 (Homo sapiens) (UniProt O95398); experiment: Confirmatory qHTS for antagonist of cAMP-regulated guanine nucleotide exchange factor 3 (EPAC1) (AID 1645880); further: nearly all actives have a fitted effect of over 55% in size; further: potency means the concentration at half of the fitted maximal effect
Chain of Rap guanine nucleotide exchange factor 3 (Homo sapiens) (O95398 whole entry, looked up): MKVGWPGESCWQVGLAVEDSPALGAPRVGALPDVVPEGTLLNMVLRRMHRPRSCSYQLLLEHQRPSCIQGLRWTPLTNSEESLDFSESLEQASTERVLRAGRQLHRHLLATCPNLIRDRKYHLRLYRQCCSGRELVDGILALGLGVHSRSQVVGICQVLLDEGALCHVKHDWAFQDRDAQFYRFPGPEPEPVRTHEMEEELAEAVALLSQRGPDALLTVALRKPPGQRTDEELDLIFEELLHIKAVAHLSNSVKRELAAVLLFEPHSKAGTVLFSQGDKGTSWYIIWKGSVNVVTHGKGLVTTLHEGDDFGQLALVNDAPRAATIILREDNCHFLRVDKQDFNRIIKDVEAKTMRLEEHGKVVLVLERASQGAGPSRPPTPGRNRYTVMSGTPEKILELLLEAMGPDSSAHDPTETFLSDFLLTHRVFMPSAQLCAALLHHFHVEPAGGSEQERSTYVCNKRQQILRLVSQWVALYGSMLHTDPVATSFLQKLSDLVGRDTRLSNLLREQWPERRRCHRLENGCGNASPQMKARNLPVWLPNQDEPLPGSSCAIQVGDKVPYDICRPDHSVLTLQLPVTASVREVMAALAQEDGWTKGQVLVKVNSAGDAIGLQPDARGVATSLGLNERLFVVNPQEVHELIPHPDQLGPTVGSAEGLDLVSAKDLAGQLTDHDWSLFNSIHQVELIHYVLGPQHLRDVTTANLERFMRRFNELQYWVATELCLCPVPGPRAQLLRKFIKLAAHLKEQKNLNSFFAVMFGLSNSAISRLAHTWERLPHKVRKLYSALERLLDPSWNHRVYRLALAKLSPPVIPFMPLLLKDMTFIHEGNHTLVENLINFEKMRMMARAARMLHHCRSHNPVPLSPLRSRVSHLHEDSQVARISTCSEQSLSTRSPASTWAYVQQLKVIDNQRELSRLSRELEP
In short: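 Nucleotide exchange uses 100 nM EPAC1, 250 nM RAP1B-BODIPY-GDP and 50 uM GDP, with compounds in a concentration-titration series. After 5 min at room temperature, fluorescence (480 nm ex/540 nm em) is read every 5 min for 30 min. Data are normalized to control ATA and DMSO.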

[2] = target: Rap guanine nucleotide exchange factor 3 (Homo sapiens) (UniProt O95398); experiment: Confirmatory qHTS for agonist of cAMP-regulated guanine nucleotide exchange factor 3 (EPAC1) (AID 1645881); further: nearly all actives have a fitted effect of over 75% in size; further: potency means the concentration at half of the fitted maximal effect;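 on activation: EPAC1 catalysed release of BODIPY-GDP from Rap1B seen as fluorescence loss; 100% = effect of cAMP agonist control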
[3] = target: Rap guanine nucleotide exchange factor 4 (Homo sapiens) (UniProt Q8WZA2); experiment: Confirmatory qHTS for agonist of cAMP-regulated guanine nucleotide exchange factor 4 (EPAC2) (AID 1645884);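 further: nucleotide exchange releases bodipy-GDP from Rap1 and this lowers its fluorescence; nearly all actives have a fitted effect of over 65% in size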; further: potency means the concentration at half of the fitted maximal effect; on activation: on the % scale 0 is the no-effect control and ±100 the full control effect
Chain of Rap guanine nucleotide exchange factor 4 (Homo sapiens) (Q8WZA2 whole entry, looked up): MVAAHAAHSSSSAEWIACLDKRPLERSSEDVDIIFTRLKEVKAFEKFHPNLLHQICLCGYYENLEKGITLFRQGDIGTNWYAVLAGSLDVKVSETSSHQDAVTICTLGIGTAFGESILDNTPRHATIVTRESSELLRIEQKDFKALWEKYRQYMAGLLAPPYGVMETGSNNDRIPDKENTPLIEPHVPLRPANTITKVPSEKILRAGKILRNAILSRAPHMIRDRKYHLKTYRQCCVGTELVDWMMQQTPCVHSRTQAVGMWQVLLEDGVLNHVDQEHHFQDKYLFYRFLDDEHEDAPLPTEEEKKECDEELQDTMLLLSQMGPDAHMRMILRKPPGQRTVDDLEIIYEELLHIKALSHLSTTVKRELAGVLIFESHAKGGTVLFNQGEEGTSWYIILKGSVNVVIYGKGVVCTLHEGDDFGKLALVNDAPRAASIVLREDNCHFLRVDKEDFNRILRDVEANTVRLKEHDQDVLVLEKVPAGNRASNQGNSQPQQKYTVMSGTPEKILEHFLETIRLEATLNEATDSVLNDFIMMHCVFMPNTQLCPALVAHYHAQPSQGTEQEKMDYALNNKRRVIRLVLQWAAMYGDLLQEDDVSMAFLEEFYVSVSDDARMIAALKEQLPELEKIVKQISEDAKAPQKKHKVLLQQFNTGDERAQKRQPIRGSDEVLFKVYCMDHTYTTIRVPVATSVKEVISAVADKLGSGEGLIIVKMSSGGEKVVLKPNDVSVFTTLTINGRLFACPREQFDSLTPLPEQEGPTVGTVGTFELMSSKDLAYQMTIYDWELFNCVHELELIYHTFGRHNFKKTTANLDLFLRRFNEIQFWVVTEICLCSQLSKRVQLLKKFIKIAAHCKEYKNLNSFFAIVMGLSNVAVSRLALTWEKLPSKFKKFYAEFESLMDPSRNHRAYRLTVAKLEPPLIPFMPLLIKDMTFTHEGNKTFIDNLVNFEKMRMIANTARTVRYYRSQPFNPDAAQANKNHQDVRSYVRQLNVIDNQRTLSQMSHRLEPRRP

[4] = target: Rap guanine nucleotide exchange factor 4 (Homo sapiens) (UniProt Q8WZA2); experiment: Confirmatory qHTS for antagonist of cAMP-regulated guanine nucleotide exchange factor 4 (EPAC2) (AID 1645885); further: nearly all actives have a fitted effect of over 25% in size; further: potency means the concentration at half of the fitted maximal effect; on activity change, negative = inhibition: on the % scale 0 is the no-effect control and ±100 the full control effect
[5] = target: Rap guanine nucleotide exchange factor 3 (Homo sapiens) (UniProt O95398); experiment: Counterscreen qHTS for antagonist of cAMP-regulated guanine nucleotide exchange factor 3 (EPAC1) (AID 1645888);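 further: fluorescence loss as bound BODIPY-GDP is released from Rap1B; % of control where 0% means no effect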
In short: (§1)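 Rap1B–BODIPY-GDP (250 nM) with 50 uM GDP; compounds pin-transferred to 9.74 nM–152 uM final (activator) or from 7.32 nM upwards (inhibitor). Fluorescence Ex/Em 480/540 nm read at 5 and 30 min, then after adding cAMP or buffer, at room temperature.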

[6] = target: Rap guanine nucleotide exchange factor 3 (Homo sapiens) (UniProt O95398); experiment: Counterscreen qHTS for agonist of cAMP-regulated guanine nucleotide exchange factor 3 (EPAC1) (AID 1645889); further: nearly all actives have a fitted effect of over 40% in size; further: potency means the concentration at half of the fitted maximal effect; on activation: % of control where 0% means no effect
In short: as §1

[7] = target: DNA dC->dU-editing enzyme APOBEC-3G (Homo sapiens) (UniProt Q9HC16); experiment: qHTS for inhibitors of Vif-A3G interactions: Validation (AID 588379); further: 0% is about no effect
Chain of DNA dC->dU-editing enzyme APOBEC-3G (Homo sapiens) (Q9HC16 whole entry, looked up): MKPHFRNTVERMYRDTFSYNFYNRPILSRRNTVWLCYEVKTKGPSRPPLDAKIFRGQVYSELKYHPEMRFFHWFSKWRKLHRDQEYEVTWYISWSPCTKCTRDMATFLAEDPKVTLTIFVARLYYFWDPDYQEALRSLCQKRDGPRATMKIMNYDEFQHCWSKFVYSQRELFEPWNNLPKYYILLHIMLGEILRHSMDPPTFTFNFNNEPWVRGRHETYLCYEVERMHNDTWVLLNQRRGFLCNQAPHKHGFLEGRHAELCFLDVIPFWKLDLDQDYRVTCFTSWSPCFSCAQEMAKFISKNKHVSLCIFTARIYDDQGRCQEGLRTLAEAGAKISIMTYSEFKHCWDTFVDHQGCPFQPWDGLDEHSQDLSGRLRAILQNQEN
In short: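 HeLa cells stably expressing Vif and A3G-eYFP, 700 cells/well, incubated overnight at 37 deg C, then exposed to compound overnight at 37 deg C. Inhibition of Vif-mediated degradation read as increased yellow fluorescence (Ex 488/Em 500-530) by laser-scanning cytometry.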

[8] = target: DNA polymerase kappa (Homo sapiens) (UniProt Q9UBT6); experiment: qHTS for Inhibitors of Polymerase Kappa: Confirmatory Assay for Cherry-picked Compounds (AID 720501); settings: purified Pol-kappa, fluorescent strand-displacement substrate; further: potency means the concentration at half of the fitted maximal effect
Chain of DNA polymerase kappa (Homo sapiens) (Q9UBT6 whole entry, looked up): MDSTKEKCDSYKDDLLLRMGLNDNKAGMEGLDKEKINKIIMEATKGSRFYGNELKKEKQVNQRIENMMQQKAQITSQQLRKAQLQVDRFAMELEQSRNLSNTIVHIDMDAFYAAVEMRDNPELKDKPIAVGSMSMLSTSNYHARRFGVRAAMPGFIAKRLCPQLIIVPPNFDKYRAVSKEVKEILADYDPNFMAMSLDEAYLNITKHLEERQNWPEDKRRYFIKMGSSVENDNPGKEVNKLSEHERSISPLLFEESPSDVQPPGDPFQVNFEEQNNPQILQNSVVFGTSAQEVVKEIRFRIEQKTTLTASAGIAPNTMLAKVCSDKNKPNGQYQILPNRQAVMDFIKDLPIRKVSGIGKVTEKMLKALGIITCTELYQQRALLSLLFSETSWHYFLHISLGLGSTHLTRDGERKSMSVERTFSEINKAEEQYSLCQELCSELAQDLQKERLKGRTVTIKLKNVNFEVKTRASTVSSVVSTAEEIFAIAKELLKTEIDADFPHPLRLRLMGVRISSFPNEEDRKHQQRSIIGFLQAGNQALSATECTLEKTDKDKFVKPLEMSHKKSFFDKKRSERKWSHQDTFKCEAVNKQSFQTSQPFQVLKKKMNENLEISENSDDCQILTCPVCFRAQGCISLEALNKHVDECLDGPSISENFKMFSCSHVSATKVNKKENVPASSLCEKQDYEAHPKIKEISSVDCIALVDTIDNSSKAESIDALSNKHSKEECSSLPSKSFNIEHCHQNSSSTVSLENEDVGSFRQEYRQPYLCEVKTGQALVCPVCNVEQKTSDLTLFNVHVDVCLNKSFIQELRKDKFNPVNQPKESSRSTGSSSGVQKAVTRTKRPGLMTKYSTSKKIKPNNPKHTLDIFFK
In short: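 10 nM human Pol-kappa was preincubated with compound 15 min at room temperature, then 50 nM (final) primer/template substrate with TAMRA-labeled reporter strand and BHQ-2-labeled template added. Fluorescence (Ex 525, Em 598 nm) read at 0 and 10 min.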

[9] = target: DNA polymerase eta (Homo sapiens) (UniProt Q9Y253); experiment: qHTS for Inhibitors of Polymerase Eta: Confirmatory Assay for Cherry-picked Compounds (AID 720502); settings: Pol eta primer extension, TAMRA/BHQ fluorescence, 10 min; further: potency means the concentration at half of the fitted maximal effect
Chain of DNA polymerase eta (Homo sapiens) (Q9Y253 whole entry, looked up): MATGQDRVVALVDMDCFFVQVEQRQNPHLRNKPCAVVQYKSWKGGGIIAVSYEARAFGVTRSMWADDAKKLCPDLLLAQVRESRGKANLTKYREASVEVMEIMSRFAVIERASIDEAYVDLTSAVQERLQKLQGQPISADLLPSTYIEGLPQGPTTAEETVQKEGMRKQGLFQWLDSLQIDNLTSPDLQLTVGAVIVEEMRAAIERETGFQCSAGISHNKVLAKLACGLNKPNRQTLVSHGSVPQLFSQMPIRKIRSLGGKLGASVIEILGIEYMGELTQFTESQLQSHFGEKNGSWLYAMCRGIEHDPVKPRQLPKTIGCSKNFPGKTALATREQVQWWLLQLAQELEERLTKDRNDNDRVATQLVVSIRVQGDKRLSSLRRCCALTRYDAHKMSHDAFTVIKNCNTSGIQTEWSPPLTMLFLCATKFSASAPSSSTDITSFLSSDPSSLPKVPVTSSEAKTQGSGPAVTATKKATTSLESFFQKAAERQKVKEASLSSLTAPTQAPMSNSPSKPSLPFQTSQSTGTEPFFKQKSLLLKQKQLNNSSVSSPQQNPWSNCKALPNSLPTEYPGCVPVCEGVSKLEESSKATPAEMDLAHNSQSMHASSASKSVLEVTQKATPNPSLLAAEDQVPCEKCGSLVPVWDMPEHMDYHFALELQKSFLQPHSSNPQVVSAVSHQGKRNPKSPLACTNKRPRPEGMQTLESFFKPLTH
In short: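 Pol eta 10 nM; substrate 50 nM final (unlabeled primer, TAMRA reporter, BHQ-2 template); preincub. 15 min RT; reads t=0 and t=10 min at ex525/em598.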

[10] = target: Tumor susceptibility gene 101 protein (Homo sapiens) (UniProt Q99816); experiment: qHTS Assay for Iinhibitors of HIV-1 Budding by Blocking the Interaction of PTAP/TSG101: Hit Validation (AID 651600); further: potency means the concentration at half of the fitted maximal effect; nearly all actives have a fitted effect of over 70% in size
Chain of Tumor susceptibility gene 101 protein (Homo sapiens) (Q99816 whole entry, looked up, the tested form may be a part): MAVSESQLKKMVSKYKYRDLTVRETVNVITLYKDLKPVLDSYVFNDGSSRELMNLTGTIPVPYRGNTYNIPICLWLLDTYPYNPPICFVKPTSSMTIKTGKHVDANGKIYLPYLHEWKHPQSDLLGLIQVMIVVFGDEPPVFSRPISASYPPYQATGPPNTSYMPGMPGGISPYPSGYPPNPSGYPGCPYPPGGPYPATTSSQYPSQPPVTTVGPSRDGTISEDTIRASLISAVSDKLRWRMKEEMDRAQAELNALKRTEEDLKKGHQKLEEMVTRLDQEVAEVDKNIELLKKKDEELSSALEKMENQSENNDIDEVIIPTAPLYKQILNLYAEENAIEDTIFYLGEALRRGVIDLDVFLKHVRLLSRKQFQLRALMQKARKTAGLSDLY
In short: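 Compounds are added to the Tsg101 binding domain (10 uM final) in pH 7.5 HEPES buffer. FITC-PTAP peptide follows at 50 nM final. After 20 min at r.t., polarized FITC emission is measured.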

COc1ccc(N2C(=O)NC(=O)/C(=C/c3ccc([N+](=O)[O-])s3)C2=O)cc1
inactive: Potency [2] | Potency [3] | Potency [4] | outcome [5] | Potency [6]
active: Potency [1] 33.8 µM

O=C(O)CC1OCC=C2CN3CCC45C6=CC(=O)C(=O)C([N+](=O)[O-])=C6NC4C1C2CC35 (configuration not stated)
inactive: Potency [1] | Potency [2] | Potency [3] | Potency [4] | outcome [5] | Potency [6]

CN1CC[C@@]2(C)c3cc(O)ccc3N(C)[C@@H]12
inactive: outcome [7] | Potency [1] | Potency [2] | Potency [3] | Potency [4] | outcome [5]
active: Potency [6] 5.62 µM

Cc1cc(/C=C2/C(=O)NC(=O)N(Cc3ccco3)C2=O)c(C)n1-c1ccccc1O
active: Potency [1] 44.7 µM | Potency [4] 0.19 µM
inactive: Potency [2] | activation [3] 11.8% [at 17.1 µM, percent relative to cAMP agonist control] | activity change, negative = inhibition [5] -13.1% [at 30.8 µM]

O=C1NC(=O)N(Cc2ccc(F)cc2)C(=O)/C1=C\c1ccc([N+](=O)[O-])s1
inactive: Potency [2] | Potency [3] | Potency [4] | outcome [5]
active: Potency [1] 12 µM | Potency [6] 22.4 µM

CC[C@@H]1c2ccccc2[C@@H]2CC[C@H]1N2c1ccccc1
inactive: Potency [1] | Potency [2] | activation [3] 4.18% [at 17.1 µM, percent relative to cAMP agonist control] | activity change, negative = inhibition [4] -6.37% [at 12.7 µM] | activity change, negative = inhibition [5] -4.57% [at 30.8 µM] | activation [6] -4.47% [at 30.8 µM]

COc1ccc(C(=O)C2CN(C)CC2c2ccc(Cl)cc2)cc1 (configuration not stated)
inactive: Potency [1] | Potency [2] | activation [3] 2.15% [at 17.1 µM, percent relative to cAMP agonist control] | activity change, negative = inhibition [4] -16.3% [at 12.7 µM] | activity change, negative = inhibition [5] 7.3% [at 30.8 µM]

Cc1ccc(C)c(Cn2c(C(=O)O)c(C=O)c3ccccc32)c1
inactive: Potency [1] | Potency [2] | activation [3] 10% [at 17.1 µM, percent relative to cAMP agonist control] | activity change, negative = inhibition [4] 3.6% [at 12.7 µM] | activity change, negative = inhibition [5] -5.1% [at 30.8 µM] | activation [6] 9.64% [at 30.8 µM]

O=C1NC(=O)N(Cc2ccco2)C(=O)/C1=C/C=C/c1ccco1
inactive: Potency [1] | Potency [2] | activation [3] 0.0468% [at 17.1 µM, percent relative to cAMP agonist control] | activity change, negative = inhibition [4] 0.223% [at 12.7 µM] | activity change, negative = inhibition [5] -7.48% [at 30.8 µM]

O=C1NC(=O)N(Cc2ccco2)C(=O)/C1=C\c1ccc(-c2ccc(F)cc2)o1
active: Potency [8] 42.3 µM | Potency [9] 47.8 µM | Potency [1] 22.4 µM
inactive: Potency [2] | activation [3] -0.903% [at 17.1 µM, percent relative to cAMP agonist control] | activity change, negative = inhibition [4] -6.14% [at 12.7 µM] | activity change, negative = inhibition [5] -21.9% [at 30.8 µM] | activation [6] 11.1% [at 30.8 µM]

O=C1NC(=O)N(Cc2ccccc2)C(=O)/C1=C/C=C/c1ccco1
inactive: Potency [2] | activation [3] 4.26% [at 17.1 µM, percent relative to cAMP agonist control] | activity change, negative = inhibition [4] -1.14% [at 12.7 µM] | activity change, negative = inhibition [5] -0.901% [at 30.8 µM]
active: Potency [1] 44.7 µM

COC(=O)C1=C(c2ccc3ccccc3c2)C[C@@H]2CC[C@H]1N2C(=O)NC1CC1
inactive: Potency [1] | Potency [2] | Potency [3] | Potency [4] | outcome [5] | Potency [6]

CCOC(=O)[C@]12Cc3cc(OC)ccc3[C@H]1N(Cc1ccccc1)C(=O)c1cc(F)c(F)cc12
inactive: Potency [1] | Potency [2] | Potency [3] | Potency [4] | outcome [5]

O=c1cc(C(F)(F)F)c2cc3c4c(c2o1)CCCN4CCC3
inactive: Potency [1] | outcome [5]
active: Potency [10] 0.651 µM | Potency [2] 50.1 µM | Potency [3] 39.8 µM | Potency [4] 60.1 µM

O=C1NCN(c2ccccc2)C12CCN(C(c1cc3ccccc3o1)c1nnnn1C1CCCC1)CC2 (configuration not stated)
inactive: Potency [1] | Potency [2] | activation [3] 13.1% [at 17.1 µM, percent relative to cAMP agonist control] | activity change, negative = inhibition [4] -12.5% [at 12.7 µM] | activity change, negative = inhibition [5] -0.487% [at 30.8 µM]

N#CC(C#N)=NNc1ccc(S(N)(=O)=O)cc1
inactive: Potency [2] | activation [3] 3.48% [at 17.1 µM, percent relative to cAMP agonist control] | activity change, negative = inhibition [4] 1.67% [at 12.7 µM] | activity change, negative = inhibition [5] -8.77% [at 30.8 µM]
active: Potency [1] 44.7 µM

Cc1ccc(-n2c(O)c(/C=C/C=Nc3ccccc3)c(=O)[nH]c2=O)cc1
active: Potency [6] 44.7 µM
inactive: Potency [1] | Potency [2] | Potency [3] | outcome [5]

Cc1cc(C=C(C#N)C#N)ccc1N1CCCC1
active: Potency [2] 100 µM | Potency [3] 112 µM
inactive: Potency [1] | outcome [5]

Cn1cc(/C=C2\C(=O)NC(=O)N(c3ccccc3)C2=O)c2ccccc21
inactive: Potency [1] | outcome [5]
active: Potency [3] 112 µM | Potency [4] 95.3 µM

Cc1ccc(N)c(C(=O)c2ccc(Br)cc2)c1
inactive: Potency [1] | Potency [2] | Potency [4] | outcome [5]

O=[N+]([O-])c1ccc(N2CCCCCC2)c2nonc12
inactive: Potency [1] | Potency [4] | outcome [5]
active: Potency [3] 100 µM | Potency [6] 25.1 µM

O=c1[nH]c(=O)n(-c2cccc(F)c2)c(O)c1/C=C1\C=Nc2ccccc21
inactive: Potency [1] | Potency [3] | Potency [4] | outcome [5] | Potency [6]

COC1C(C)OC(OC2CC(C)(O)Cc3cc4c(c(O)c32)C(=O)c2c(O)cc3c(c2C4=O)OC2OC3(C)C(O)C(N(C)C)C2O)C(OC)C1(C)OC (configuration not stated)
inactive: Potency [1] | activation [3] 18.7% [at 17.1 µM, percent relative to cAMP agonist control] | activity change, negative = inhibition [4] 15.2% [at 12.7 µM] | activity change, negative = inhibition [5] 87.2% [at 30.8 µM]

CCOC(=O)[C@]12Cc3ccccc3[C@H]1N(Cc1ccccc1)C(=O)c1cc(OC)ccc12
inactive: Potency [1] | Potency [2] | activation [3] -5.98% [at 17.1 µM, percent relative to cAMP agonist control] | activity change, negative = inhibition [5] 2.15% [at 30.8 µM] | activation [6] 20.9% [at 30.8 µM]

O=c1[nH]c(=S)n(-c2ccccc2F)c(O)c1C=Nc1ccc(N2CCOCC2)cc1
inactive: Potency [1] | activation [3] 4.59% [at 17.1 µM, percent relative to cAMP agonist control] | activity change, negative = inhibition [4] -15.3% [at 12.7 µM] | activity change, negative = inhibition [5] -4.47% [at 30.8 µM] | activation [6] 32% [at 30.8 µM]

COC(=O)C1C2c3ccccc3C(c3ccccc32)C1(C)C(=O)OC (configuration not stated)
inactive: Potency [1] | Potency [2] | activation [3] 9.42% [at 17.1 µM, percent relative to cAMP agonist control] | activity change, negative = inhibition [5] 4.93% [at 30.8 µM]
